ALOX12 inhib: blocks human 12-lipoxygenase activity | purified 12-hLO, xylenol orange hydroperoxide absorbance | Potency, µM (top dose mostly 57.1 µM), for the others: at the top dose activity change, negative = inhibition, actives largely listed as inhibitors | 0.12% of 150,000 active | AID 1452; active means well fitted inhibition curve with a large enough effect; inconclusive means small, poorly fitted or top-dose-only effect; further: potency means the concentration at half of the fitted maximal effect; nearly all actives have a fitted effect of over 55% in size
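Hydroperoxide formation by human 12-lipoxygenase from 40 uM arachidonic acid was followed colorimetrically via ferric-xylenol orange complex, using the 573/405 nm absorbance ratio. Enzyme concentration was 150 nM, with 30 min reaction at room temperature.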
PNC inhibitor: inhibitors of perinucleolar compartment assembly; PC3M PTB-GFP, PNC prevalence imaging, 16 h; hits give low values; activity change (PNC), negative = inhibition, % at 10 µM; 3.1% of 140,000 active; AID 2417;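 active means readout at or below -70, meaning at least 70% loss of cells showing the perinucleolar compartment, a nuclear body marking cancer cells; inconclusive means readout between -30 and a set limit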;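 further: plate controls were DMSO wells for no effect and camptothecin positive control wells for full effect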
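PC3M cells stably expressing PTB-GFP, 750–1000 cells/well, treated 16 h at 37 °C with compound (23 nl of library stock), in duplicate. After paraformaldehyde fixation and Hoechst stain, imaged at 20x; PNC prevalence scored by image analysis.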
ALDH1A1 inh: ALDH1A1 (human) enzyme inhibition; AID 1030; Purified ALDH1A1, NADH fluorescence, propionaldehyde substrate; 7.3% of 220,000 active; Potency, µM (series often up to 75.3 µM), for the others: top-dose activity, negative = inhibition, most hits filed as inhibitors; P00352;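 further: potency means the concentration at half of the fitted maximal effect; plate controls were no enzyme wells and a reference inhibitor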
Target sequence (P00352 whole entry, looked up): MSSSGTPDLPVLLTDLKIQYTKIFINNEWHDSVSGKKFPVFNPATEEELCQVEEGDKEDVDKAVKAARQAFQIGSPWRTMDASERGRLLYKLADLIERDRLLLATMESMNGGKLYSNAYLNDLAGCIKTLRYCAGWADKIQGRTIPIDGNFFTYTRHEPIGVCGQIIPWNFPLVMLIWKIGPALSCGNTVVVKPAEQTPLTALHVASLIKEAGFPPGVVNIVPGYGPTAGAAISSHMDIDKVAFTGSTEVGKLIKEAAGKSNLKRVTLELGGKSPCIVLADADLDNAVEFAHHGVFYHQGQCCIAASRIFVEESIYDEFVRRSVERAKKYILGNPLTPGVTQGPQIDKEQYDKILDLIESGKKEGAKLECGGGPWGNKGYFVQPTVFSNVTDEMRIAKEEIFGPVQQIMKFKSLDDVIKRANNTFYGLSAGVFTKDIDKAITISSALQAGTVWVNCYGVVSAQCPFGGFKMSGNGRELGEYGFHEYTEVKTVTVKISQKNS
HPGD block: inhibitors of human 15-hydroxyprostaglandin dehydrogenase (HPGD). P15428. purified HPGD, NADH fluorescence kinetic, PGE2 substrate. Potency, µM, inactives show at the top dose activity change, negative = inhibition, usual class: inhibitors. 4.3% of 150,000 active. AID 894; further: potency means the concentration at half of the fitted maximal effect
Target sequence (P15428 whole entry, looked up): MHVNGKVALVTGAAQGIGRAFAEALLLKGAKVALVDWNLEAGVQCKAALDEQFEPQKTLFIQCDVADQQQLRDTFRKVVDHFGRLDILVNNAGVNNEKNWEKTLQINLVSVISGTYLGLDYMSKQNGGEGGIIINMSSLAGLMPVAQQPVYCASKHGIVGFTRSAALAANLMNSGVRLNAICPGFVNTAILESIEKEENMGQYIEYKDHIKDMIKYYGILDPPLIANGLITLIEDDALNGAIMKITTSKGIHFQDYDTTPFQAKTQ
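20 nM HPGD preincubated 15 min at room temperature with compound in 50 mM Tris-HCl pH 8, 0.01% Tween 20. Started with 1 mM NAD+ and 30 uM prostaglandin E2; NADH fluorescence (360/450 nm) read 5 times over 30-s intervals, last minus first.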
Lamin A splicing: changes lamin A minigene splicing in HeLa cells. Potency, µM (top dose mostly 46.1 µM), for the others: at the highest dose ratio change, negative = inhibition, hits mostly inhibitors. 0.01% of 200,000 active. HeLa LMNA splicing GFP/RFP minigene ratio, 48 h. AID 1487; active means well fitted inhibition curve with a large enough effect in the signal ratio, with a control signal flat, not every such curve was filed as active; inconclusive means small, poorly fitted or top-dose-only effect, or effect the other way, or a change in a side signal; the % refers to the signal ratio; further: potency means the concentration at half of the fitted maximal effect
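S3 HeLa stable clones carrying a lamin A-EGFP splicing minigene plus DsRed2 were seeded at 600 cells/well in Opti-MEM with 2% FBS, pin-dosed and incubated 48 h at 37°C. Acumen cytometry (488 nm) gave the GFP/RFP total-intensity ratio.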
Starred values were filed as active, the others as inactive; ? = inconclusive; · = no result given; ! = not confirmed by another sample; [ ] = remark or other dose. A selection: hits, their analogues and other compounds. The true share with any hit is near 10%. Unless noted, the call rests on the fitted dose curve; in most records, active means well fitted inhibition curve with a large enough effect (not every such curve was filed as active); inconclusive means small, poorly fitted or top-dose-only effect, or another doubt; inactive means no such curve, though single readings can be large or run the other way. Unless noted, on the % scale 0 is the no-effect control and ±100 the full control effect.

SMILES	ALOX12 inhib	PNC inhibitor	ALDH1A1 inh	HPGD block	Lamin A splicing
Cc1c([C@@H](C)C2NC[C@H](C)C[C@@H]2O)ccc2c1C[C@@H]1[C@H]2CC=C2C[C@@H](O)CC[C@@]21C (stereo partly specified)	·	·	-2.2%[13.5 µM]	-10.9%	·
CC(C)CON=O	1.6%	·	31.6µM*	-0.9%	·
Cc1cc(S(=O)(=O)NCC(C)C)ccc1OCC(=O)N1CCN(Cc2ccccc2)CC1	8.8%	21.1	17.8µM*	-12.9%	?
O=C1NC(=O)C(=Cc2cc(Cl)ccc2OCc2ccc(C(=O)O)cc2)C(=O)N1	·	·	2.9%	·	·
Cc1onc(-c2ccccc2)c1C(=O)NC1C(=O)N2C(C(=O)O)C(C)(C)S[C@@H]12 (stereo partly specified)	-0.1%	·	-10.7%	-6.5%	·
CN1C(=O)C(=Cc2ccccc2OCc2ccc(Cl)cc2)C(=O)N(C)C1=O	-4.8%	46.9	17.8µM*	22.4µM*	-6.7%
O=C(c1c[nH]c(C(=O)C(Cl)(Cl)Cl)c1)c1ccccc1Cl	-8.9%	-24.9	?	14.1µM*	-0.5%
O=C(c1ccncc1)N1CCC2(CC1)CN(Cc1ccccc1)C2	-1.1%	·	-1.1%	-3.5%	·
CC(=O)C1C2c3ccccc3OC1(C)N=c1s/c(=C/c3cn(C)nc3C)c(=O)n12 (stereo unspecified)	-9.1%	?	10µM*	28.2µM*	5.2%
Cc1cccc(-n2c(-c3ccc([N+](=O)[O-])cc3)nc3ccccc3c2=O)c1	-2.1%	13.4	?	-9.0%	-10.6%
COC(=O)C1C2c3ccccc3OC1(C)N=c1s/c(=C/c3cnn(C)c3)c(=O)n12 (stereo unspecified)	-0.1%	77.2	1.8%	-22.6%	8.6%
Cc1ccccc1-n1c(-c2ccc([N+](=O)[O-])cc2)nc2ccccc2c1=O	-1.0%	-17.5	7.94µM*	-2.4%	0.8%
C[C@]12C/C(=C/O)C(=O)C[C@@H]1CC[C@@H]1[C@@H]2CC[C@@]2(C)[C@H]1CC[C@]2(C)O	-2.5%	·	0.0708µM*	-6.2%	?
CCCC/C(=N\O)c1c[nH]c2ccccc12	-3.8%	-80.9*	4.4%	-6.2%	-19.1%
C=C(C)c1ccccc1 (tested in a mixture with another compound)	1.2%[11.4 µM]	·	1.3%[13.5 µM]	0.8%	·
O=C(C1CCC(=O)N1C1CCCC1)N1CCC2(CC1)OCCO2 (stereo unspecified)	-0.1%	-21.0	-7.1%	-12.2%	6.9%
NC[C@@H](Cc1ccccc1)P(=O)(O)O	6.1%[11.4 µM]	·	18.5%[13.5 µM]	-7.7%	·
CCOC(=O)CC(NC(=O)C(Cc1ccc(N(CCCl)CCCl)cc1)NC(C)=O)C(=O)OCC (stereo unspecified)	·	·	25.1µM*	·	?
O/N=C/c1c[nH]c2ccccc12	-4.8%	?	7.9%	7.08µM*	-6.9%
COc1ccc(C=O)cc1	-3.7%	·	7.94µM*	6.2%	·
Nc1cc(Cl)ccc1O	20µM*	·	8.91µM*	10µM*	·
CN1C[C@@H](CS(=O)(=O)N(C)C)C[C@H]2c3cccc4c3c(cn4C)C[C@@H]21	-3.1%	·	·	·	·
Fc1ccc2c(c1)nnn2C1CCN(Cc2nnnn2CCc2ccccc2)CC1	-2.9%	-26.8	-6.6%	-3.6%	?
CCOc1ccc(N2C(=O)NC(=O)/C(=C\c3ccc(N4CCCCC4)o3)C2=O)cc1	-1.5%	?	0.4%	·	?
CC1OC(O[C@H]2C[C@@H](O)[C@]3(CO)[C@@H]4C(CC[C@]3(O)C2)[C@@]2(O)CC[C@H](C3=CC(=O)OC3)[C@@]2(C)C[C@H]4O)C(O)C(O)C1O (stereo partly specified)	·	·	0.0%	·	?
SMILES	ALOX12 inhib	PNC inhibitor	ALDH1A1 inh	HPGD block	Lamin A splicing
Cc1ccc(C)c(Cn2c(C(=O)O)c(C=O)c3ccccc32)c1	·	·	18.9µM*	·	-21.1%[46 µM]
N#CC(C#N)=Cc1ccc(C=C(C#N)C#N)cc1	·	·	0.355µM*	·	?
O=C(O)c1ccccc1C(=O)O	-5.0%	·	28.2µM*	-11.1%	·
O=C1Nc2cc(Cl)c(Cl)cc2N2CCNC[C@H]12	-19.2%	·	?	-25.2%	·
O=C1NC(=O)N(Cc2ccc(F)cc2)C(=O)/C1=C/c1cccs1	·	·	28.2µM*	·	·
Cc1cc(C=C2C(=O)N(C)C(=S)N(C)C2=O)c(C)n1C1CCCCC1	-11.3%	?	?	-9.9%	4.9%
Nc1ncnc2c1ncn2[C@@H]1O[C@@H](COP(=O)(O)CP(=O)(O)OP(=O)(O)O)[C@H](O)[C@@H]1O	-3.2%	·	·	·	·
Cc1cc(OC(=O)c2ccco2)c2c3c(c(=O)oc2c1)CCCC3	-7.4%	30.2	14.1µM*	-10.9%	?
CC(C)[C@@H](C)/C=C\[C@@H](C)[C@@H]1CC[C@H]2C3=CC=C4C[C@@H](O)CC[C@]4(C)[C@H]3CC[C@]21C	2.9%[11.4 µM]	·	-8.2%[13.5 µM]	-4.5%	·
Cn1c(O)c(/C=N/c2ccccn2)c(=O)n(C)c1=O	0.4%	?	?	-25.6%	6.1%
C=C1CCC(O)C/C1=C\C=C1/CCCC2(C)C1CCC2C(C)CCCC(C)C (stereo unspecified)	-14.7%	·	?	-5.4%	·
C/C(=N\Nc1ccccc1)c1c(O)n(C)c(=O)n(C)c1=O	-8.8%	?	25.1µM*	-11.0%	-10.9%
NC(N)=Nc1ccc2[nH]c3c(c2c1)C[C@]1(O)[C@@H]2Cc4ccc(O)c5c4[C@]1(CCN2CC1CC1)[C@@H]3O5	-1.9%	·	25.1µM*	-13.9%	·
c1ccc(N2CCC3(CCNCC3)CC2)cc1	0.7%	·	-17.6%	-1.9%	·
CCC(CO)NC(=O)C1C=C2c3cccc4[nH]cc(c34)CC2N(C)C1 (stereo unspecified)	-3.0%	·	?	?	?
Oc1ccccc1-c1ccccc1	-1.1%	·	17.8µM*	?	6.1%
CC[C@H]1CN2CCc3cc(OC)c(OC)cc3[C@H]2C[C@@H]1C[C@H]1NCCc2c1[nH]c1ccc(O)cc21	1.8%[11.4 µM]	·	5.1%[13.5 µM]	-5.5%	·
COc1cccc2c1C(=O)c1c(O)c3c(c(O)c1C2=O)C[C@](O)(/C(C)=N\O)C[C@@H]3O[C@H]1C[C@H](N)[C@@H](O)[C@H](C)O1	-0.5%[11.4 µM]	·	-7.8%[13.5 µM]	-6.7%	·
CC(=O)c1c(C)n(CC2CCCO2)c2ccc(O)cc12 (stereo unspecified)	-5.3%	-6.4	-1.0%	-11.8%	6.3%
Oc1cc2c(cc1O)[C@H]1c3ccccc3CNC1CC2 (stereo partly specified)	·	·	?	6.31µM*	?
Cc1cccc(C(=O)NC(Oc2ccccc2)C(Cl)(Cl)Cl)c1 (stereo unspecified)	1.6%	6.1	-3.8%	-9.7%	-0.1%
CNC1CC(N)[C@H](O)[C@@H](O[C@@H]2OC(CO)C3OC4(OC(C(N)CO)C(O)C(O)C4O)O[C@@H]3[C@H]2O)C1O (stereo partly specified)	4.0%	·	6.3%	-1.5%	?
Oc1c(Br)c(Br)c(Br)c(Br)c1Br	-9.4%	·	?	10µM*	·
Clc1ccccc1CNC1CN2CCC1CC2 (stereo unspecified)	7.9%	?	7.0%	-7.9%	-3.9%
O=C1NC(=O)N(c2ccc(Cl)cc2)C(=O)/C1=C\c1ccc(Sc2nc3ccccc3[nH]2)o1	-28.4%	18.0	?	10µM*	?
C=CC(=O)OCC(CO)(COC(=O)C=C)COC(=O)C=C	2.3%	·	0.398µM*	-5.0%	·
C=C(C)CSc1nc2ncc(Cl)cc2[nH]1	2.4%	24.2	5.2%	12.6µM*	-2.9%
C(=C\c1ccccc1)/CN1CCN(CCOC(c2ccccc2)c2ccccc2)CC1	·	·	-4.9%	·	·

High-throughput results (PubChem BioAssay)
